# Test results taken from PubChem BioAssay (NCI).
# The panel holds about 83,000 compounds, 20% with a hit somewhere; the sample as a whole holds those more often.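 Single-concentration screen, 48 h exposure, 96-well plates. Endpoint: percent growth. Below 10 = active.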 Values without a mark were called inactive. The source made the active and inactive calls.
# Legend:
# Experiment in all cases: NCI-60 one-dose screen, 48 h (100 = growth as untreated, 0 = no growth, -100 = all killed)
# Conditions in all cases: 10 µM unless noted
# NCI/ADR-RES ovarian = tested on: NCI/ADR-RES ovarian
# BT-549 breast = tested on: BT-549 breast
# MDA-MB-435 melanoma = tested on: MDA-MB-435 melanoma
# MCF7 breast = tested on: MCF7 breast
# HCT-116 colon = tested on: HCT-116 colon
# HCC-2998 colon = tested on: HCC-2998 colon
# KM12 colon = tested on: KM12 colon
# SW-620 colon = tested on: SW-620 colon
# T-47D breast = tested on: T-47D breast
SMILES,growth (NCI/ADR-RES ovarian),growth (BT-549 breast),growth (MDA-MB-435 melanoma),growth (MCF7 breast),growth (HCT-116 colon),growth (HCC-2998 colon),growth (KM12 colon),growth (SW-620 colon),growth (T-47D breast)
COc1cc([N+](=O)[O-])c2nc(C)ccc2c1[N+](=O)[O-],105%,97.4%,71.3%,69.1%,63.5%,107%,79.8%,–,–
O=[N+]([O-])c1ccc([Se]C2CCCCC2Cl)c([N+](=O)[O-])c1 (centres undefined),79%,60.8%,55.3%,91.4%,46.6%,98.8%,–,106%,–
NC1CC2CCCCC2CC1(O)c1ccccc1 (centres undefined),–,102%,105%,96.1%,93.7%,109%,99.7%,101%,99.5%
CC(C)=CCC/C(C)=C/C=N\N=C(/N)N[N+](=O)[O-],102%,92.8%,94%,81.1%,91.1%,108%,95.7%,106%,–
CCCc1cc(O)c2c3c(c(=O)oc2c1)CN(C)CC3,–,39.2%,-57.8% (active),19%,20.8%,53.9%,35.7%,12.8%,25.5%
CCC1(C)CC(CCNCc2ccccc2O)(c2ccc(C)cc2)CCO1 (centres undefined),–,101%,100%,97.3%,109%,117%,107%,103%,103%
CCCCCCCC[N+](C)(CCCCCCCC)CCCCCCCC,-100% (active),–,-90.8% (active),-100% (active),-100% (active),-98% (active),-100% (active),-100% (active),-73.4% (active)
Nc1ccc2c(c1)Cc1cc(Br)ccc1-2,101%,–,111%,64.7%,98.2%,99.7%,105%,108%,102%
C/C(CC(C)(C)N1CC1)=N\NC(=O)Nc1cccc2ccccc12,–,68.5%,79.6%,24.9%,46.5%,75.3%,75.9%,52.3%,55.8%
C[C@@H]1CCC2[C@@H](C)[C@H](OC(=O)CCC(=O)NCCNC(=O)Cc3cc(=O)oc4cc(N(C)C)ccc34)O[C@@H]3O[C@]4(C)CC[C@@H]1C23OO4 (some centres undefined),16.6%,–,19.2%,35.9%,10.1%,50.2%,22.2%,25.3%,41%
C1CCC([PH+](C2CCCCC2)C2CCCCC2[PH+](C2CCCCC2)C2CCCCC2)CC1.O=C(C1[CH-]CCCC1)C1CCCC[N-]1.[Au] (centres undefined),–,-14.7% (active),-43.6% (active),-42.9% (active),-54% (active),-83% (active),-60.9% (active),–,–
CCOC(=O)CCC(NC(=O)C(Cc1ccc(N(CCCl)CCCl)cc1)NC=O)C(=O)OCC (centres undefined),67.2%,69.6%,21.1%,22.1%,61.5%,46.9%,82.7%,51.5%,–
O=C(N/N=C\c1ccc(N(CCCl)CCCl)cc1Cl)c1cccnc1,86.4%,90.7%,104%,34.4%,43%,76.8%,102%,79.2%,–
C=CCCCCCCCCC(=O)[O-].C=CCCCCCCCCC(=O)[O-].[Zn+2],99.2%,108%,100%,–,101%,107%,94.3%,102%,–
Oc1c(CCl)cc(Cl)cc1CCl,102%,–,102%,105%,115%,96.5%,105%,115%,102%
CC12CC(=O)C3(SC#N)C(CCC4=CC(=O)CCC43C)C1CCC2=O (centres undefined),–,90.7%,70.9%,57.7%,39.7%,105%,102%,–,32.8%
ClCCN(CCCl)c1ccc(-n2cnc3c(Cl)ncnc32)cc1,61%,–,46.9%,25.7%,33.6%,82.6%,46.3%,-73.8% (active),41.1%
CC(CO)NC1CCCCC1 (centres undefined),116%,106%,112%,109%,105%,106%,114%,105%,–
CNC(=O)Oc1ccc(C(C)(C)C)cc1OC(=O)NC,104%,–,97%,93.9%,93%,103%,99.8%,94.8%,98.9%
Cc1ccccc1NC(=NCCCN1CC1)Nc1ccccc1C,–,104%,93%,68.9%,79.8%,102%,94.6%,87.1%,74.5%
ClCCN(CCCl)c1ccc(/C=N\N=C\c2ccc(N(CCCl)CCCl)cc2)cc1,55.1%,50.5%,27.4%,35.1%,36.7%,45.7%,30.3%,–,–
COc1ccc(C(=O)c2sc3nc4c(cc3c2N)N2CCC4CC2)cc1OC,79.4%,81.5%,99.9%,84.5%,86.2%,109%,97.7%,126%,–
